Results from PubChem BioAssay (EPA / NIEHS).
Several values for one entry are separate records, joined by “and”; a condition that tells them apart may be missing. Identical values can stand only once. Where a structure was tested more than once in an assay, its records may differ in their call. Activity calls are given as the source filed them. The calls were made as follows: active = hit-call score of the fitted dose curve at least 0.9, where 1 is the maximum; inactive = score below 0.9.

Experiment: CCTE_Shafer_MEA_dev_network_spike_duration_std: CCTE's Neural Network Formation Assay for Standard Deviation of Network Spike Duration, Shafer Lab (AID 2284052);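 also: hits are decreases in network spike duration SD versus DMSO vehicle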
Experimental: CCTE_Shafer_MEA_dev assay is conducted using Axion Biosystems 48 well microelectrode array (MEA) plates and Maestro recording system. Each well of the MEA plate contains a grid of 16 microelectrodes embedded in the culture surface. Electrically active cells, such as neurons, can be cultured over the electrodes, and electrical activity in these cells can be recorded extracellularly. The spontaneous firing of neurons is captured from each electrode on a microsecond timescale providing both temporally and spatially precise data. […] The CCTE_Shafer_MEA_dev assay uses primary cultures of rat cortical neurons. Recordings are made on days post-plating 5, 7, 9 and 12. As these cultures mature over time, neural networks develop functional activity and form cohesive networks in which electrical activity can be highly coordinated. CCTE_Shafer_MEA_dev_network_spike_duration_std is 1 of 19 assay components of the CCTE_Shafer_MEA_dev assay. It measures the standard deviation of the duration of network spikes (temporally-clustered groups of action potential firing across multiple electrodes) during a recording in a microelectrode array (MEA) using Axion Biosystems Maestro 768 channel amplifier with the AxIS adaptive spike detector. To collapse across multiple recordings made on days post-plating 5, 7, 9 and 12, the trapezoidal area-under-the-curve of the component is calculated.Data from the assay component CCTE_Shafer_MEA_dev_network_spike_duration_std was analyzed into 1 assay endpoint. This assay endpoint, CCTE_Shafer_MEA_dev_network_spike_duration_std, was analyzed in the negative analysis fitting direction relative to DMSO as the negative control and baseline of activity. Using a type of functional reporter, gain or loss-of-signal activity can be used to understand electrical activity.
On the day prior to culture, each well was coated thoroughly with 150 uL of 0.05% polyethyleneimine (PEI, Sigma Cat P3143) in 50 mM HEPES (Sigma Cat H7523) at a pH of 8. The plate was incubated at 37C for one hour. PEI was rinsed out with 500 uL of sterile water three times. Plates were stored at 4C until the day of culture. This culture was plated at a seeding density of 1.5 x 10^5 cells/well on a 48-well MEA plate, prepared as described above. Cells were administered via a 25 uL media/laminin ([…]; Sigma Cat L2020-1MG) drop directly onto the microelectrode array, as adding the cells with the laminin results in better attachment than pre-coating with laminin. After 2 hours, an additional 475 uL of cortical media was added and the cells returned to the incubator. Exposure starts at day 0 of plating and is continued over twelve days of network development until the experiment is terminated. Cells are fed with fresh medium on DIV 5 and 9, following the recordings on those days. The entire volume of media in the well is exchanged and any vehicle or compound treatment is renewed. Complete details are found in OP-NHEERL/ISTD/SBB/TJS/2015-03-r0 (available on request, email shafer.tim@epa.gov). Measurement of the electrical activity is non-invasive, and recordings can be made from the same plate over multiple different days of the culture. In cortical neurons, this allows for the measurement of extracellular action potentials over the period during which networks form in the MEA plate.

Question: Which outcome does the source give for CCN(CC)c1nc(C)cc(OP(=S)(OC)OC)n1 here?
Answer: inactive

Question: Which outcome does the source give for CCOC(=O)C(C)OC(=O)c1cc(Oc2ccc(C(F)(F)F)cc2Cl)ccc1[N+](=O)[O-] (configuration not stated) here?
Answer: inactive

Question: Which outcome does the source give for COC(=O)N(C(=O)N1CO[C@@]2(C(=O)OC)Cc3cc(Cl)ccc3C2=N1)c1ccc(OC(F)(F)F)cc1 here?
Answer: inactive

Question: For Cc1c(COC(=O)[C@@H]2[C@H](/C=C(\Cl)C(F)(F)F)C2(C)C)cccc1-c1ccccc1, which AC50 is on record?
Answer: 2.29 µM (active) and 2.33 µM (active)

Question: With CCNC(=O)NC(=O)C(C#N)=NOC as the compound, how does the outcome read?
Answer: inactive

Question: For CC1(C)C(C=C(Cl)Cl)C1C(=O)OC(C#N)c1cccc(Oc2ccccc2)c1 (configuration not stated), which AC50 is on record?
Answer: 2.2 µM (active)

Question: What about the outcome of the same compound?
Answer: inactive

Question: For CCCN(CC)CC1COC2(CCC(C(C)(C)C)CC2)O1 (configuration not stated), which AC50 is on record?
Answer: 0.0662 µM (active)

Question: For O=C(Nc1ccccc1-c1ccc(Cl)cc1)c1cccnc1Cl, which outcome is on record?
Answer: inactive

Question: What about the AC50 of the same compound?
Answer: 1.14 µM (active)

Question: Which outcome does the source give for CC(C)=CC1C(C(=O)OCc2coc(Cc3ccccc3)c2)C1(C)C (configuration not stated) here?
Answer: inactive

Question: With CC1(C)C(C(=O)OC(C#N)c2cccc(Oc3ccccc3)c2)C1(C)C (configuration not stated) as the compound, how does the outcome read?
Answer: inactive

Question: Which results are given for CCOP(=O)(OCC)Oc1nc(Cl)c(Cl)cc1Cl?
Answer: AC50: 2.98 µM (active); outcome: inactive

Question: For COP(=S)(OC)Oc1ccc([N+](=O)[O-])c(C)c1, which outcome is on record?
Answer: inactive

Question: For CN/C(=N\[N+](=O)[O-])NCc1cnc(Cl)s1, which outcome is on record?
Answer: inactive

Question: With O=C1C2CC=CCC2C(=O)N1SC(Cl)(Cl)Cl (configuration not stated) as the compound, how does the outcome read?
Answer: inactive

Question: With CS(=O)(=O)c1ccc(C(=O)C2C(=O)CCCC2=O)c([N+](=O)[O-])c1 as the compound, how does the outcome read?
Answer: inactive

Question: For CS(=O)(=O)c1cc(C(F)(F)F)ccc1C(=O)c1cnoc1C1CC1, which outcome is on record?
Answer: inactive

Question: Which AC50 does the source give for CO/N=C(/C1=NOCCO1)c1ccccc1Oc1ncnc(Oc2ccccc2Cl)c1F here?
Answer: 0.889 µM (active)

Question: For CCSC(=O)N1CCCCCC1, which outcome is on record?
Answer: inactive

Question: Which AC50 does the source give for C=C(C)CN(CC)c1c([N+](=O)[O-])cc(C(F)(F)F)cc1[N+](=O)[O-] here?
Answer: 13.1 µM (active)

Question: With CNC(=O)Oc1cccc2ccccc12 as the compound, how does the outcome read?
Answer: inactive

Question: With COP(=O)(OC)O/C(C)=C/C(=O)N(C)C as the compound, how does the outcome read?
Answer: inactive

Question: With CC(C)(C)C(=O)C(Oc1ccc(Cl)cc1)n1cncn1 (configuration not stated) as the compound, how does the outcome read?
Answer: inactive

Question: With COP(=S)(OC)SCn1nnc2ccccc2c1=O as the compound, how does the outcome read?
Answer: inactive

Question: For N#CN=C1SCCN1Cc1ccc(Cl)nc1, which outcome is on record?
Answer: inactive
